# Experiments:
# Test in all cases: PBM binding z-score (relative to random genomic background probes); higher = stronger binding; sequences stand for … in GC…GCGATTGACAGCGTAGAATGAAGG
# [1] = tested on: FXR:RXRa (NR concentration 270 nM, RXRa partner concentration 90 nM)
# Outline: (§1)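 Binding buffer was PBS pH 7.4 with 2% milk, 0.02% Triton X-100, 1 mM DTT, 0.2 mg/mL BSA and 0.4 mg/ml salmon testes DNA. In it, ligand-free nuclear receptor dimers were incubated 1 h on custom Agilent 4×180K protein-binding microarrays carrying double-stranded probes. Antibodies against each partner (one per run) detected binding, and z-scores were calculated against random background probes after regression normalization of scanned fluorescence.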
# [2] = tested on: LXRa:RXRa (NR concentration 270 nM, RXRa partner concentration 90 nM)
# Outline: as §1
# [3] = tested on: LXRa homodimer (NR concentration 270 nM)
# Outline: as §1
# [4] = tested on: LXRb:RXRa (NR concentration 270 nM, RXRa partner concentration 90 nM)
# Outline: as §1
# [5] = tested on: LXRb homodimer (NR concentration 270 nM)
# Outline: as §1
# [6] = tested on: PPARa:RXRa (NR concentration 270 nM, RXRa partner concentration 90 nM)
# Outline: as §1
# [7] = tested on: PPARg:RXRa (NR concentration 180 nM, RXRa partner concentration 90 nM)
# Outline: as §1
# [8] = tested on: PPARg:RXRa 270nM:90nM, anti-RXR (NR concentration 270 nM, RXRa partner concentration 90 nM)
# Outline: as §1
# [9] = tested on: PPARg:RXRa 30nM:10nM, anti-RXR (NR concentration 30 nM, RXRa partner concentration 10 nM)
# Outline: as §1
# [10] = tested on: PPARg:RXRa 90nM:30nM, anti-RXR (NR concentration 90 nM, RXRa partner concentration 30 nM)
# Outline: as §1
# [11] = tested on: PPARg:RXRa DBDmut IVT, anti-RXR (DBD mutation: RXRa K156A/R161A, NR concentration 270 nM, RXRa partner concentration 90 nM)
# Outline: as §1
# [12] = tested on: PPARg:RXRa IVT, anti-PPARg (NR concentration 270 nM, RXRa partner concentration 90 nM)
# Outline: as §1
# [13] = tested on: PPARg DBDmut:RXRa IVT, anti-PPARg (DBD mutation: PPARg1 K132A/R137A, NR concentration 270 nM, RXRa partner concentration 90 nM)
# Outline: as §1
# [14] = tested on: PPARg DBDmut IVT, anti-PPARg (DBD mutation: PPARg1 K132A/R137A, NR concentration 270 nM)
# Outline: as §1
# [15] = tested on: PPARg homodimer (NR concentration 180 nM)
# Outline: as §1
# [16] = tested on: PXR:RXRa (NR concentration 270 nM, RXRa partner concentration 90 nM)
# Outline: as §1
# [17] = tested on: PXR homodimer (NR concentration 270 nM)
# Outline: as §1
# [18] = tested on: RARa:RXR (NR concentration 270 nM, RXRa partner concentration 90 nM)
# Outline: as §1
# [19] = tested on: RARa homodimer (NR concentration 270 nM)
# Outline: as §1
# [20] = tested on: RARb:RXRa (NR concentration 270 nM, RXRa partner concentration 90 nM)
# Outline: as §1
Sequence,PBM binding z-score [1],PBM binding z-score [2],PBM binding z-score [3],PBM binding z-score [4],PBM binding z-score [5],PBM binding z-score [6],PBM binding z-score [7],PBM binding z-score [8],PBM binding z-score [9],PBM binding z-score [10],PBM binding z-score [11],PBM binding z-score [12],PBM binding z-score [13],PBM binding z-score [14],PBM binding z-score [15],PBM binding z-score [16],PBM binding z-score [17],PBM binding z-score [18],PBM binding z-score [19],PBM binding z-score [20]
GCTTACGGGTCAAAGGTTACAGCATGAATAGAAT,8.04,5.9,0.488,6.05,0.89,7.24,12,9.99,10,11.5,5.26,6.43,2.32,2.26,5.3,6.45,0.418,8.5,1.16,4.7
CGTCAAAGTTCAAGGCAACGTAACAGAAAGCAGC,5.83,5.32,2.35,2.97,0.47,4.47,3.88,4.87,1.54,3.53,0.106,1.35,-0.0637,0.203,2.24,3.56,1.41,2.87,0.477,4.98
TAGCCTAGGTCATGCGGGCCAGCATAGTGTCGGC,3.77,3,0.115,1.37,-0.19,3.4,2.11,2.55,0.274,1.49,1.81,2.94,0.0937,-0.357,1.08,1.52,-0.642,2.1,-0.53,3.59
TTACCAAGGTGAAAGGTCGGTGATGCACGCCTTG,2.27,1.8,-0.377,1.34,-0.609,4.27,7.36,6.88,6.6,7.95,2.41,4.51,1.85,0.075,1.26,2.17,-0.356,3.77,-0.0129,2.65
CCTTACGGGTCACTGACAGGTCATAGCATTTGGA,5.83,5.72,2.3,4.51,-0.00143,5.36,4.81,5.35,2.02,4.03,3.69,3.99,0.0751,0.785,4.06,5.34,0.53,6.69,1.34,4.53
GATACAGGGTGAAGGCCAGAGTACGCGTATTGAT,-0.425,-0.357,-0.615,-0.42,-0.925,1.08,1.41,1.72,0.138,0.958,0.737,1.34,-0.37,-0.0968,-0.218,-0.324,-0.0784,-0.132,-0.36,0.882
CCTTACGGGTCAGGGTTATAGCACGGGTGGTACG,3.45,2.22,-0.256,1.95,-0.0988,3.9,2.72,3.18,0.621,1.96,0.748,2.22,-0.0775,-0.847,1.81,2.25,-0.00485,3.06,0.308,3.41
GATACACGGTCAAGGCCAGAGTACGCGTATTGAT,0.0472,0.275,-0.18,-0.406,-0.667,-0.0579,0.695,-0.00524,-0.0944,-0.0776,0.208,0.594,-0.0876,-0.79,-0.507,0.00631,-0.314,-0.159,-0.63,2.67
CCTTACGGGTCAAGGTTGTAGCACGGGTGGTACG,4.89,3.37,-0.181,2.48,-0.0387,4.68,4.01,4.21,1.2,3,0.974,3.06,0.572,-0.462,1.93,2.61,-0.423,3.82,-0.14,3.86
CCTACTGGGGCACGAAAGGTCATTGATTCAGTGA,4.09,5.15,4.81,4.57,0.0561,4.99,6.01,5.54,2.79,4.75,5.75,6.88,0.869,0.0108,3.09,5.68,1.16,5.47,0.333,4.41
GCTGCTAGGTCAACTGAAGGTCAGCTAAAGCTCG,5.14,4.92,4.01,3.69,0.218,4.26,3.73,4.61,1.03,3.19,5,4.47,-0.0557,-1.06,5.87,4.62,0.437,6.6,2.11,4.98
ATCGAAAGGTCGAAGGAGAGTATACCCACCCGAA,4.01,3.28,0.14,2.48,0.895,3.8,2.15,2.57,1.14,2.01,-0.0352,1.35,0.946,0.145,1.41,2.39,0.0516,3.11,0.728,3.62
ACTAGCAGGCCAAGGGTGACTCAAGATTAGTCCG,-0.498,-0.205,-0.435,-0.119,-1,2.13,4.45,5.29,3.6,5.35,0.931,1.84,-0.0543,-0.633,-0.412,-0.0749,-0.354,0.264,-0.894,0.8
CGTCCGAGGTCAATGCTAGGTCAGTGAAAGCATT,7.31,5.94,2.78,5.22,1.08,5.78,5.25,5.35,1.89,4.18,3.56,4.42,-0.103,-0.0468,4.53,5.62,2.14,6.71,0.652,5.17
TCTAGTTGGTGACGGAGGTCACACACGACGGGTA,2.59,3.03,1.85,2.9,0.435,3.65,2.52,3.45,3.36,3.36,1.77,3.08,0.76,0.756,2.31,3.78,0.917,3.78,0.681,3.36
CCTAGTTGGTCAGGAGGCCACACACCGGATATGA,0.457,0.364,0.335,0.191,0.0739,0.181,0.848,0.732,0.118,0.128,0.654,1.37,0.117,-0.424,0.805,-0.041,0.627,-0.174,0.55,1.23
AGTCAAAGTTGATCTAGGTAACGTAAGATATGCT,-0.0957,-0.391,-0.431,-0.102,-0.616,0.713,1.39,1.2,0.421,0.958,0.813,2.74,0.517,1.07,-0.371,-0.212,-0.146,-0.0598,-0.276,0.672
CGAACTAGGTCATCGAGGACAGTGAATACATTGA,4.22,2.59,0.3,1.9,-0.0709,4.86,7.79,6.42,4.26,6.2,8.15,8.47,2.12,2.09,1.73,2.62,2.57,2.26,0.951,4
CCTACTGGGCCATACAGAGGTCATTGATCATATG,2.83,4.1,5.31,3.73,0.274,3.89,2.98,3.58,1.03,2.85,4.36,4.21,1.03,0.445,4.53,5.28,2.92,5.24,1.8,3.12
TCTCGGATGACACGAAAGGTCAGAGCTCGACATC,2.84,3.68,2.02,3.4,0.368,3.8,1.38,2.75,2.83,2.72,1.88,1.33,0.619,1.03,3.4,3.7,0.17,4.37,1.07,3.68
CCTTCTGGGCCATTCAGAGGTCATTGATCATATG,2.86,4.26,6.84,3.99,0.742,4.02,1.85,2.79,0.927,2.05,4.48,3.89,-0.117,0.751,2.03,4.77,2.46,4.25,0.112,3.25
ATATGCAGGTTATCGGGTCATTCAGTTTGCGCAT,3.37,3.44,1.57,3.03,0.832,4.13,4.45,4.25,1.56,3.42,4.84,5.2,2.48,0.956,2.06,3.99,7.38,4.1,0.986,2.51
CCTACGGGGCCAAGGTCATTGATCAGTCAAAGCA,3.57,3.06,0.732,2.94,-0.542,3.79,2.83,3.73,1.3,2.88,0.0794,1.73,-1.66,-0.738,2.31,3.58,0.818,3.78,-0.181,3.57
GATACAGGGTCAACTAGAGGCCAGAGTATGGAAA,7.52,5.21,0.703,4.77,0.877,6.2,6.7,5.69,2.72,4.61,2.63,3.97,1.7,0.682,3.88,4.77,0.995,6.02,0.807,4.8
GATACAGGGTCAGCTAGAGGGCAGAGTATGGAAA,4.97,3.61,0.31,3.04,-0.0711,4.5,4.11,3.6,0.823,2.38,1.36,2.69,1.37,0.18,4.2,4.38,0.747,5.63,1.68,4.51
TAGCCTAGGTCATTCAGGGGGCAGTATAGAAAGC,5.76,4.78,2.16,5.66,11,4.6,3.97,4.6,1.89,3.53,2.78,4.86,5.63,7.07,4.21,4.22,1.22,5.41,0.982,4.45
CGTCCAAGGTCATGGGAGGTCAGTGAAGACAGAT,7.92,7.36,5.12,6.35,0.656,6.08,6.25,6.11,2.74,5.07,2.93,4.47,0.44,-0.0199,4.73,7.17,5.18,6.5,2.4,5.61
ACTAGTTGGTCACCTGAGGTCACACACAATTCGG,4.76,6.29,6.67,4.97,1.5,4.17,2.75,3.37,1.09,2.1,2.55,3.78,1.79,1.35,4.91,6.25,3.12,5.48,2.94,3.91
CCTAGTTGGTCAAGGTCACACATGCTATAGGTAC,3.87,3.69,2.25,3.88,0.901,4.01,3.24,3.69,1.38,2.96,2.61,3.82,1.11,1.14,3.65,4.24,2.57,4.11,2.64,4.14
